Screens (PubChem BioAssay)
DRD3 antagonist = D3 dopamine receptor (human) antagonism | AID 652054 | max response, negative = inhibition, % | D3R cells, DiscoveRx beta-arrestin luminescence, antagonist mode; stronger effect = lower value | hit rate 2.5% among 360,000; in the data active means max response below about -50%; inconclusive means no clear call, values can overlap the other calls; further: on the % scale 0 is the no-effect control and ±100 the full control effect
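Cells expressing the human receptor were seeded at 1500 cells/well, incubated overnight at 37 degrees C in 5% CO2, then exposed to library compounds with dopamine controls for 90 minutes at 37 degrees C before luminescent detection.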
D3 ag = D3 dopamine receptor (human) agonism. P35462. D3R DiscoveRx beta-arrestin cells, luminescence, 90 min. max activation, %. hit rate 0.58% among 410,000. AID 652048; in the data active means max activation above about 30%; further: 0% is about no effect
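Cells at 1500/well, incubated overnight, then treated with pinned compounds (dopamine as control) for 90 min at 37 degrees C. DiscoveRx reagent added for 30 - 60 minutes at room temperature; luminescence read.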
D1 ag = human D1 receptor agonism | P21728 | HEK293 T-REx D1 cells, calcium flux, agonist mode | activation, % at 2 µM | hit rate 1% among 360,000 | AID 504660; in the data active means activation above about 30%; further: 0% is about no effect
Target sequence (P21728 whole entry, looked up): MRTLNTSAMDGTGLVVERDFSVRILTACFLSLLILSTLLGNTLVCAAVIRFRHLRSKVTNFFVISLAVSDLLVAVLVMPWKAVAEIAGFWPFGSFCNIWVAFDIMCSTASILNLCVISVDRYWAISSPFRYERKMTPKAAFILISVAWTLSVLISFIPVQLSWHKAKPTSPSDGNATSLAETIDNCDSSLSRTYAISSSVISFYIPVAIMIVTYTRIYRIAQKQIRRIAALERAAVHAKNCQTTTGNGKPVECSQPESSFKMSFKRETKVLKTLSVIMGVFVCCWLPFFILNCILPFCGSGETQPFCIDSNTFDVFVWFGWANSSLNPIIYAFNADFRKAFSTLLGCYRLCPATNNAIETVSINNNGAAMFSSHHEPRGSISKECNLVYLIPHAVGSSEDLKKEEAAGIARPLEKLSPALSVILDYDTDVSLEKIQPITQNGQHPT
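Tetracycline-induced HEK293 TREx D1 cells, force-coupled to calcium signalling, were dye-loaded with a no-wash calcium kit. Compound was pin-added after a 10 s baseline. Fluorescence was read kinetically at 1 cycle/s for 180 s, with calcium rises flagged as agonism.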
D1 PAM = potentiators of human D1 dopamine receptor; hit rate 0.036% among 360,000; AID 504651; P21728; potentiation, % at 10 µM; HEK293 TREx D1 cells, calcium flux, dopamine EC20 potentiation; in the data active means potentiation above about 30%; further: 0% is about no effect
D1 antagonist = blocks dopamine activation of the human D1 receptor | P21728 | HEK293 TREx D1 cells, calcium flux, dopamine EC80; stronger effect = lower value | activity change, negative = inhibition, % at 10 µM | hit rate 3.2% among 360,000; in the data active means activity change below about -30%; further: on the % scale 0 is the no-effect control and ±100 the full control effect
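After overnight tetracycline induction at 30 C, force-coupled D1 HEK293 cells took up a no-wash calcium dye at room temperature. Compounds were added and monitored 180 s, and the response to EC80 dopamine was then recorded.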
* marks the source's active call; other numbers are inactive results; ? = inconclusive; · = no result shown. Shown are actives, neighbours in structure and some others; about 6% of the full set was active somewhere.

SMILES	DRD3 antagonist	D3 ag	D1 ag	D1 PAM	D1 antagonist
CCOc1ccc(-c2nnc3ccc(SCC(=O)Nc4nc5ccc(C)cc5s4)nn23)cc1	3	5	1	-15	-43*
Clc1ccc(-c2csc(NNC3=NCCCCC3)n2)cc1	-78*	-1	-1	4	8
Cc1cc(C(=O)NCc2ccccc2C)c2c(C)nn(-c3cccc(F)c3)c2n1	·	25	4	-7	-46*
Nc1cccc(/C=C/c2ccncc2)c1	9	2	1	0	-41*
Cn1cc(C(=O)Nc2ccc3c(c2)CCC3)cn1	10	-3	1	-4	-31*
O=C(NCC1CCCO1)c1c(O)c2cccc3c2n(c1=O)CCC3 (stereo unspecified)	0	-2	0	0	-53*
COC(=O)CCC(=O)Nc1sc(C)c(C)c1C(N)=O	-4	1	-1	-6	-41*
Cn1c(N)c(C(=O)COC(=O)c2cc(C3CC3)nc3ccccc23)c(=O)n(C)c1=O	125	36*	-3	-5	-5
CC(C)[C@H](N)c1nnc(SCc2ccc(Cl)cc2)o1	-13	2	3	6	6
CCN(CC)c1ccc(NS(=O)(=O)c2ccc(-c3coc(C)n3)cc2)c(C)c1	·	11	0	-6	-34*
Cc1cc(/C=C(\C#N)C(=O)OCC(=O)NC(=O)NC(C)(C)C)c(C)n1CCC(C)C	39	0	-2	-4	-51*
COC(=O)C[C@](O)(CCCC(C)(C)O)C(=O)O[C@@H]1C(OC)=CC23CCCN2CCc2cc4c(cc2[C@H]13)OCO4 (stereo partly specified)	·	-9	·	·	·
S=c1nc(C2CCCCC2)[nH][nH]1	16	16	1	2	-50*
Cn1c(N)c(C(=O)COC(=O)/C=C/c2cccc(F)c2)c(=O)n(C)c1=O	39	3	5	-10	3
O=C(N/N=C/c1sc(=O)[nH]c1-[n+]1ccccc1)c1ccccc1[O-]	-5	-2	-1	1	1
Cn1c(COc2ccc(Br)cc2)nnc1SC1CCc2ccccc2C1=O (stereo unspecified)	-57*	-3	6	-4	-3
CCCCNC(=O)C(NC(=O)c1cnccn1)C(=O)c1ccccc1 (stereo unspecified)	1	1	·	·	·
Cn1cc(S(=O)(=O)N2CCc3ccccc32)cc1C(=O)Nc1ccc(C(F)(F)F)cc1	·	1	1	-1	-6
CCCN1C(=O)/C(=C/c2c(NCCCOC(C)C)nc3c(C)cccn3c2=O)SC1=S	-23	-8	44*	1	-21
C[C@H](CO)N1C[C@H](C)[C@@H](CN(C)Cc2ccncc2)Oc2ncc(Br)cc2C1=O	-114*	-17	·	·	·
CCN(c1ccc(C)cc1C)S(=O)(=O)c1nnc(NC(=O)C(C)C)s1	-19	0	1	-8	24
O=C(NNc1ccc([N+](=O)[O-])cn1)Nc1ccc(N=Nc2ccccc2)cc1	-11	2	·	·	·
O=C(Nc1ccc(Cl)c(Cl)c1)Nn1cnnc1	0	10	5	-8	-6
O=C(CCCSc1nc2ccccc2[nH]1)NC1CCCCC1	-8	0	2	-2	6
Cc1ccccc1CNC(=O)Nc1ccc2c(c1)N(C)C(=O)c1ccccc1S2	·	5	1	-3	-38*
SMILES	DRD3 antagonist	D3 ag	D1 ag	D1 PAM	D1 antagonist
Cc1ccc(-c2csc3ncnc(Sc4nnnn4C)c23)cc1	·	·	1	-7	-13
O=C(NCc1ccccc1C(F)(F)F)c1cccc2c1C(=O)c1ccc(N3CCOCC3)cc1S2(=O)=O	73	38*	·	·	·
Cc1ccccc1Nc1cccc2nonc12	-18	-4	40*	-7	-5
Cc1c(C(=O)Nc2ccccc2N2CCN(C)CC2)oc2ccc(F)cc12	0	-14	4	-6	-4
CCC1(C)N=C(N)Nc2nc3cc(C)c(C)cc3n21 (stereo unspecified)	20	3	1	-1	-6
COc1ccc2sc(N(CCN(C)C)C(=O)/C=C/c3cccs3)nc2c1	-86*	-17	3	-4	-16
O=C(Nc1cccc(F)c1)c1c(F)c(F)c(F)c(F)c1F	7	3	18	-5	-36*
S=c1[nH]nc(-c2ccc(Cl)cc2)n1/N=C/C=C/c1ccco1	-80*	-3	1	-9	14
CNC(=O)c1cn(-c2ccccc2)c(=O)c2ccccc12	-26	-18	0	-11	-73*
Cc1nc(N2CCN(c3ccccn3)CC2)c2c(C)c(C(=O)Nc3c(C)cc(Br)cc3C)sc2n1	25	16	1	-7	-15
Cc1ccc2nc(C)c(C(=O)N/N=C/c3ccco3)cc2c1	-9	1	3	-6	-16
COc1ccc(OC)c(S(=O)(=O)N2CCN(Cc3nc4ccc(C)cc4o3)CC2)c1	·	0	-1	1	3
CC(C)[C@H](NC(=O)OCc1ccccc1)C(=O)OCC(=O)N1C(C)CCCC1C (stereo partly specified)	14	8	·	·	·
CCN(CC)c1ccc(NS(=O)(=O)c2cc3[nH]c(=O)c(=O)[nH]c3cc2C)c(C)c1	·	10	1	-2	-38*
O=C(NCc1ccccc1)C1CCCN1C(=O)Nc1ccccc1[N+](=O)[O-] (stereo unspecified)	1	0	1	11	-31*
O=C(Cc1ccc(Br)cc1)Nc1cccc(-c2cn3c(n2)SCC3)c1	16	2	10	-13	-41*
COc1ccc(-n2ccn(Cc3ccccc3Cl)c(=O)c2=O)cc1OC	·	-5	-1	-4	-10
CCOc1ccccc1N1CCN(C(=O)c2ccccc2SCC(=O)N2CCCC2)CC1	14	-1	8	-2	-11
O=C(CNC(=O)C1CCCCCC1)OC(C(=O)Nc1cc(C(F)(F)F)ccc1Cl)c1ccccc1 (stereo unspecified)	·	·	7	4	12
COC(=O)/C(C#N)=C\c1c(OC)[nH]c2ccccc12	-8	-8	4	-5	1
COc1ccc(C(=O)C=CNNC(=O)c2ccc(Cl)cc2)cc1	-54*	-12	3	-6	-5
CC(C)NC(=O)C1(C)CN(S(C)(=O)=O)CC(=O)N1CCCn1ccnc1 (stereo unspecified)	6	3	·	·	·
COc1ccc(Nc2nc3ccccc3nc2NS(=O)(=O)c2cccs2)c(OC)c1	-101*	-15	7	-4	-3
CC(=O)c1ccc(N2CCN(C(=O)c3ccc(OCc4c(C)noc4C)cc3)CC2)cc1	2	-5	8	-2	-32*
O=C(N/N=C/c1[nH]c2ccccc2c1Cl)c1cccc(Br)c1	3	-1	3	-3	20
N=c1sccn1CC(=O)Nc1cc(S(=O)(=O)N2CCCCC2)ccc1Cl	-3	-8	4	-3	-30
Cc1nn(-c2ccccn2)c2c1C(c1ccsc1)C1=C(CCCC1=O)N2 (stereo unspecified)	-7	-1	0	-4	-86*
O=C(c1ccccc1)c1ccc(OCCCCN2CCCCC2)cc1	-87*	-4	11	-3	3
COc1ccc(-c2noc(C3CCCN(C(=O)c4cccc(F)c4)C3)n2)cc1 (stereo unspecified)	7	9	6	-22	-18
